The values that follow come from PubChem BioAssay (Tox21).

The structures appear in SMILES notation. Results filed as inconclusive are left out. Where a call stands in place of a potency, no number is given. Active and inactive are the calls of the source. The call rests on the fitted dose curve; in most records, active means well fitted activation curve with a large enough effect in the repeat runs; inconclusive means weak or mixed curves; inactive means flat fitted curve, though single readings scatter.
Potency means the concentration at half of the fitted maximal effect.

This assay can be described thus: A CellTox Green Cytotoxicity Assay to monitor cytotoxicity in HepG2 cells - 32 hour (AID 1224883). Further: nearly all actives have a fitted effect of over 50% in size. Particulars: CellTox Green fluorescence; series mostly up to 76.8 µM. The source says:
National Center for Advancing Translational Sciences [NCATS]
NIH Chemical Genomics Center [NCGC]
U.S. Environmental Protection Agency [EPA]
National Institutes of Environmental Health Sciences [NIEHS]
National Toxicology Program [NTP]
Cell-based models are critical for drug discovery. Determining the natural cytotoxic effects resulting from test compounds is an essential research activity. A CellTox Green Cytotoxicity Assay to monitor cytotoxicity in real time of continues cell culture during 40 hours of the compound treatment was used to screen Tox21 10K library compounds in HepG2 cells. CellTox Green Cytotoxicity Assay is a nonlytic, homogeneous, biofluorescent method to measure cytotoxicity in cell culture after experimental manipulation. The assay system uses a proprietary asymmetric cyanine dye that is excluded from viable cells but preferentially stains the dead cell's DNA. […] Viable cells produce no appreciable increases in fluorescence. Therefore, the fluorescence signal produced by the binding interaction with dead cell DNA is proportional to cytotoxicity.
The mixture of HepG2 cell suspension and reagents were dispensed at 600cells/6 ul/well in 1536-well tissue culture treated black solid bottom plates using a Multidrop dispenser. After the assay plates were incubated at a 37 C/5% CO2 incubator for 5 hours, 23 nL of compounds dissolved in DMSO, positive and negative controls was transferred to the assay plate by a pintool work station. The plates were incubated at 37 C for 40 hours. The fluorescence intensity were measured at 0h, 8h, 16h, 24h, 32h and 40h time points using ViewLux plate reader during compound treatment.
Turning to `NC(=O)OCCCc1ccccc1`, the Potency entry was “inactive”.
The same measure, in the same setting: the entry for `C=CCc1cc(OC)c2c(c1)OCO2` is “inactive”; for `CC1NCCOC1c1ccccc1` (stereo not given) it is “inactive”; for `COC1=CC(=O)O[C@@H](/C=C/c2ccccc2)C1` it is “inactive”.
On to `CC(C)c1ccc(O)cc1`, for which the Potency entry is “inactive”.
In the case of `CCN(CCO)CCO`, the Potency result was “inactive”.
Take `CC(C)C(C)(N)C#N` (stereo not given): the Potency entry was “inactive”.
On the same count and under the same terms, the entry for `CC(C)(C1CCC(O)CC1)C1CCC(O)CC1` (stereo not given) is “inactive”; for `C#CC(C)(C)O` it is “inactive”.
For the molecule `CCCCCCC(=O)CCCCCC/C=C/C[C@@H](O)[C@H](O)[C@@](N)(CO)C(=O)O`, the cytotoxicity increase is -23.6% [at 15.8 µM] (inactive).
Take `NC1(c2ccccc2)CCCCC1`: the Potency entry was “inactive”.
`CC(O)CCl` (stereo not given): the Potency result is “inactive”.
On the same count and under the same terms, the entry for `CC1=C2[C@H]3OC(=O)[C@@H](C)[C@@H]3CC[C@@]2(C)C=CC1=O` is “inactive”; for `CCSC(=O)Cl` it is “inactive”; for `CCOP(=S)(OCC)SCCl` it is “inactive”.
The same measure, in the same setting: under `C(COCC1CO1)OCC1CO1` (stereo not given) stands “inactive”; under `CNC(=O)O/N=C(/CSC)C(C)(C)C`, “inactive”.
In the case of `CC#Cc1cc(C)nc(Nc2ccccc2)n1`, the Potency entry was “inactive”.
Take `CON(C)C(=O)Nc1ccc(Br)cc1`: the Potency result was “inactive”.
For `CCC(C)(C#N)N=NC(C)(C#N)CC` (stereo not given), the Potency entry was “inactive”.
`CCOC(=O)N(C)N=O`: the Potency result was “inactive”.
For the molecule `CC(=O)OCC1=C(C(=O)O)N2C(=O)[C@@H](N)[C@H]2SC1`, the cytotoxicity increase is 0.0293% [at 15.8 µM] (inactive).
`COC[C@@H](NC(C)=O)C(=O)NCc1ccccc1`: the Potency result is “inactive”.
As to `Cc1ccc(-c2nc3ccc(C)cn3c2CC(=O)N(C)C)cc1`, the Potency entry was “inactive”.
On to `O=C(O)c1c(Cl)ccc2cc(Cl)cnc12`, for which the Potency result was “inactive”.
Same read-out and setting: the entry for `COC(=O)c1ccccc1CS(=O)(=O)NC(=O)Nc1nc(OC)cc(OC)n1` is “inactive”.
As to `CC(C)(C)C(=O)Cl`, the Potency result is “inactive”.
`C=C(C)[C@H]1CN[C@H](C(=O)O)[C@H]1CC(=O)O`: the Potency result is “inactive”.
`CON(C)C(=O)Nc1ccc(Br)c(Cl)c1`: the Potency entry was “inactive”.
Still for that read-out and setting: under `COC(=O)c1ccc(CBr)cc1` stands “inactive”.
On to `NNCc1ccccc1`, for which the Potency entry is “inactive”.
Turning to `COc1cccc([C@@]2(O)CCCC[C@@H]2CN(C)C)c1`, the Potency result was “inactive”.
With `C=CCN1CC[C@]23CCCC[C@H]2[C@H]1Cc1ccc(O)cc13`, the Potency entry was “inactive”.
Still for that read-out and setting: the entry for `CCN1CCCC1CNC(=O)C(O)(c1ccccc1)c1ccccc1` (stereo not given) is “inactive”; for `CCOC1Oc2ccc(OS(C)(=O)=O)cc2C1(C)C` (stereo not given) it is “inactive”.
`N[C@@H]1C[C@H]1c1ccccc1`: the Potency result was “inactive”.
As to `Cn1c(CCCC(=O)O)nc2cc(N(CCCl)CCCl)ccc21`, the Potency entry is “inactive”.
On the same count and under the same terms, the entry for `C#CCOC(=O)/C=C(C)/C=C/CC(C)CCCC(C)C` (stereo not given) is “inactive”.
For the molecule `C[C@H]1CCCC(=O)CCC/C=C/c2cc(O)cc(O)c2C(=O)O1`, the Potency entry is “inactive”.
As for `CCCN1CCC[C@@H]2Cc3nc(N)ncc3C[C@H]21`, the Potency was 21.3 µM (active).
